Data taken from PubChem BioAssay AID651640 (Broad Institute, 2012).
The campaign covered roughly 350,000 compounds. About 6,000 (1.7%) were called active. Roughly 5% stayed inconclusive and do not appear here. The sample holds actives, similar compounds and a random draw of the others, so the mix is not that of the screen. Unmarked numbers belong to inactive results. Cut-off read from the data, not from the text of the source: active = CPE inhibition above about 20% (passing the limit was not always enough); inconclusive = no clear call, values can overlap the other calls; tested in BHK-21 cells.

Assay: protection of cells from dengue 2 killing – plate reader, single concentration, primary screen (AID 651640);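 note: 0% = median of neutral control wells and 100% = median of positive control wells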
Conditions: DENV2-infected cells, cytopathic effect rescue, at 9.99 µM, hits give high values

SMILES	CPE inhibition
COCC(=O)Nc1ccc2c(c1)OC[C@@H](C)N(C(=O)c1ccncc1)C[C@@H](C)[C@@H](OC)CN(C)C2=O	13.2%
C[C@H](CO)N1C[C@H](C)[C@@H](CN(C)Cc2ccncc2)Oc2ccc(NC(=O)Nc3ccccc3)cc2C1=O	7.94%
CCCNC(=O)N1[C@@H]2CN(C)c3ccccc3[C@@H]2[C@@H]1CO	-0.141%
COc1ccc(-c2cn[nH]c2-c2ccc(OC)cc2)cc1	4.92%
O=C1CCC/C=C/C[C@@H](CC(=O)N(CCO)Cc2ccccc2)C(=O)NC[C@H](c2ccccc2)O1	85.4% (active)
C[C@H]1CN([C@@H](C)CO)C(=O)c2ccccc2-c2ccccc2CO[C@H]1CN(C)S(=O)(=O)c1ccccc1C#N	-1.68%
CC(C)CC#Cc1cnc2c(c1)C(=O)N([C@@H](C)CO)C[C@H](C)[C@@H](CN(C)C(=O)c1ccc(F)cc1)O2	-4.54%
COc1ccccc1NC(=O)N1C[C@@H]2[C@H](c3ccccc31)[C@H](CO)N2CC1CCOCC1	16.7%
C[C@]1(C(=O)NCCc2c[nH]c3ccccc23)C=C[C@@H](Cc2ccccc2)N1C(=O)c1ccccc1	40.2% (active)
COc1cccc(S(=O)(=O)N[C@H]2C=C[C@@H](CC(=O)NCc3ccccc3)O[C@@H]2CO)c1	-4.65%
C[C@H]1CCCCO[C@H](CN(C)Cc2ccccc2)[C@@H](C)CN([C@@H](C)CO)C(=O)c2cc(NC(=O)c3ccccc3)ccc2O1	48.2% (active)
COc1ccc(-c2ccc([C@@H]3[C@@H](C#N)N(C(=O)C4CCC4)[C@@H]3CO)cc2)cc1	-14%
O=C(NC1Cc2ccccc2C1)[C@H]1[C@H](CO)[C@H]2Cn3c(ccc(C4=CCCCC4)c3=O)[C@H]2N1CC1CC1	39.5% (active)
CN(C)C(=O)[C@@H]1[C@@H](CO)[C@@H]2Cn3c(cccc3=O)[C@@H]2N1C(=O)C1CCC1	-0.032%
C[C@@H]1CN([C@@H](C)CO)C(=O)c2c(c3ccccc3n2C)-c2ccccc2CO[C@H]1CN(C)Cc1cccc(C(=O)O)c1	8.1%
CC(C)NC(=O)N[C@H]1CC[C@H](CC(=O)NC2Cc3ccccc3C2)O[C@H]1CO	-2.08%
C[C@@H]1CN([C@H](C)CO)C(=O)c2cc(C#CCC3CCCC3)cnc2O[C@H]1CN(C)C(=O)c1cnccn1	4.48%
COC(=O)C1=C(C)N(Cc2cccc(C(F)(F)F)c2)C(=NCc2ccccc2)NC1c1ccccc1C(F)(F)F (configuration not stated)	-6.35%
CC=Cc1ccc2n(c1=O)C[C@@H]1[C@@H](CO)[C@H](C(=O)N3CCCCC3)[C@H]2N1C(=O)C1CCC1 (mixture of isomers)	1.43%
C[C@H](CO)N1C[C@H](C)[C@@H](CN(C)C(=O)c2ccccc2)OCCCC[C@H](C)Oc2ccc(NC(=O)c3ccccc3)cc2C1=O	13.1%
CCN1[C@@H]2Cn3c(ccc(-c4cccc(OC)c4)c3=O)[C@H]1[C@@H](C(=O)N(C)C)[C@@H]2CO	-1.41%

SMILES	CPE inhibition
C[C@@H]1CN([C@@H](C)CO)C(=O)c2cc(NC(=O)NC3CCCCC3)ccc2O[C@@H](C)CCCCO[C@H]1CN(C)Cc1ccccc1	1.48%
C[C@@H]1CN([C@H](C)CO)C(=O)Cc2cc(NC(=O)Nc3ccc(C(F)(F)F)cc3)ccc2O[C@H]1CN(C)Cc1ccc(-c2ccccc2)cc1	-23%
CCN1[C@@H]2c3ccc(C4=CCCC4)c(=O)n3C[C@@H]2[C@@H](CO)[C@@H]1C(=O)NCc1ccccn1	-1.73%
C[C@H](CO)N1C[C@H](C)[C@H](CN(C)S(=O)(=O)c2ccc(C#N)cc2)Oc2ncc(-c3cccc(F)c3)cc2C1=O	2.2%
CCC(=O)N(C)C[C@H]1Oc2ncc(C#Cc3cccnc3)cc2C(=O)N([C@H](C)CO)C[C@H]1C	4.92%
Cc1noc(C)c1S(=O)(=O)N(C)C[C@@H]1OCCCC[C@@H](C)Oc2ccc(NS(=O)(=O)c3ccccc3)cc2C(=O)N([C@H](C)CO)C[C@@H]1C	-8.98%
COc1ccc(NC(=O)N(C)C[C@@H]2Oc3ccc(NC(=O)CCC(F)(F)F)cc3C(=O)N([C@@H](C)CO)C[C@H]2C)cc1	-3.47%
CN(C)CC#Cc1ccc([C@H]2[C@H]3CN(C(=O)c4cccc(F)c4)CC(=O)N3[C@H]2CO)cc1	0.131%
CCC(C(=O)NC(C)(C)C)n1c(-c2ccccc2)nc2ccccc21 (configuration not stated)	-20.3%
O=C(OCc1ccccc1)N1CCC2CC1c1cc(N3CCN(S(=O)(=O)c4cc(Cl)cc(Cl)c4)CC3)ccc12 (configuration not stated)	-5.76%
N#C[C@@H]1[C@@H](c2ccc(-c3ccccc3F)cc2)[C@@H](CO)N1C(=O)c1ccccn1	-0.879%
COc1ccc2c(c1)[C@H]1[C@H](CO2)[C@H](c2ccccc2)[C@]2(C)C(=O)Nc3cc(F)c(F)cc3C(=O)N12	-1.62%
CNC(=O)C[C@@H]1CC[C@@H]2[C@@H](COc3ccc(NC(=O)c4ccc(F)cc4)cc3C(=O)N2C)O1	-2.03%
Cc1ccc(S(=O)(=O)Nc2ccc3c(c2)C(=O)N([C@@H](C)CO)C[C@@H](C)[C@H](CN(C)Cc2ccncc2)O3)cc1	35.3% (active)
COCCn1c(SCC(=O)Nc2cc(Cl)ccc2OC)nc2c(c1=O)SC(C)C2 (configuration not stated)	1.59%
Cc1cccc(-c2ccc([C@H]3[C@@H](CO)N4CCCCN(Cc5cncnc5)C[C@H]34)cc2)c1	5.45%
CC(C)NC(=O)N(C)C[C@H]1Oc2ccc(NS(C)(=O)=O)cc2CC(=O)N([C@@H](C)CO)C[C@H]1C	-8.84%
O=C(NCC[C@H]1CC[C@@H](NC(=O)C2CCCCC2)[C@@H](CO)O1)c1ccc(F)cc1	50.9% (active)
C[C@@H]1CN([C@@H](C)CO)S(=O)(=O)c2ccc(Br)cc2O[C@H]1CN(C)S(=O)(=O)c1ccccc1	-1.43%
COC(=O)CN1C(=O)[C@H]2[C@@H](C3CC3)N3C(=O)CN(Cc4ccc(-c5ccccc5)cc4)C(=O)[C@@]3(Cc3ccccc3)[C@H]2C1=O	3.26%
CCCC(=O)Nc1ccc2c(c1)OC[C@H](C)N(C(=O)CC)C[C@H](C)[C@@H](OC)CN(C)C2=O	25.3% (active)
